Source: PubChem BioAssay AID1159580 (chemical genetic matrix, 2015)
About 2,000 (36%) of roughly 5,500 compounds were called active. About 18% were inconclusive and are not listed. Cut-off read from the data, not from the text of the source: active = normalized growth mostly below about 0.91 (no sharp cut-off); inconclusive = no clear call, values can overlap the other calls; inactive = mostly above about 0.92. This is one part of the list.

Assay: chemical genetic growth profiling, strain panel (AID 1159580);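 note: tested at 20 µM; growth read once vehicle control cultures reached saturation at 30 °C; 1 = growth at the plate median or of vehicle wells; lower values mean less growth of the strain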
Conditions: growth OD
[1] = S. cerevisiae deletion strains, locus YAL013W, strain DEP1, active compounds read low
[2] = S. cerevisiae deletion strains, locus YBR021W, strain FUR4, active compounds read low
[3] = S. cerevisiae deletion strains, locus YBR229C, strain ROT2, active compounds read low
[4] = S. cerevisiae deletion strains, locus YCL029C, strain bik1, active compounds read low
[5] = S. cerevisiae deletion strains, locus YDL035C, strain GPR1, active compounds read low
[6] = S. cerevisiae deletion strains, locus YDL074C, strain BRE1, active compounds read low
[7] = S. cerevisiae deletion strains, locus YDL101C, strain DUN1, active compounds read low
[8] = S. cerevisiae deletion strains, locus YDL134C, strain PPH21, active compounds read low
[9] = S. cerevisiae deletion strains, locus YDL185W, strain tfp1, active compounds read low
[10] = S. cerevisiae deletion strains, locus YDL192W, strain arf1, active compounds read low
[11] = S. cerevisiae deletion strains, locus YDR101C, strain arx1, active compounds read low
[12] = S. cerevisiae deletion strains, locus YDR150W, strain NUM1, active compounds read low
[13] = S. cerevisiae deletion strains, locus YDR162C, strain NBP2, active compounds read low
[14] = S. cerevisiae deletion strains, locus YDR318W, strain mcm21, active compounds read low
[15] = S. cerevisiae deletion strains, locus YDR388W, active compounds read low
[16] = S. cerevisiae deletion strains, locus YDR502C, strain sam2, active compounds read low
[17] = S. cerevisiae deletion strains, locus YEL061C, strain CIN8, active compounds read low
[18] = S. cerevisiae deletion strains, locus YER110C, active compounds read low
[19] = S. cerevisiae deletion strains, locus YER155C, strain BEM2, active compounds read low
[20] = S. cerevisiae deletion strains, locus YER167W, strain BCK2, active compounds read low
[21] = S. cerevisiae deletion strains, locus YGL078C, strain dbp3, active compounds read low
[22] = S. cerevisiae deletion strains, locus YGL086W, strain mad1, active compounds read low
[23] = S. cerevisiae deletion strains, locus YGL248W, strain PDE1, active compounds read low
[24] = S. cerevisiae deletion strains, locus YGR078C, strain PAC10, active compounds read low
[25] = S. cerevisiae deletion strains, locus YGR135W, strain pre9, active compounds read low
[26] = S. cerevisiae deletion strains, locus YGR229C, strain SMI1, active compounds read low
[27] = S. cerevisiae deletion strains, locus YGR252W, strain gcn5, active compounds read low
[28] = S. cerevisiae deletion strains, locus YHR030C, strain SLT2, active compounds read low
[29] = S. cerevisiae deletion strains, locus YHR079C, strain IRE1 (second series), active compounds read low
[30] = S. cerevisiae deletion strains, locus YHR094C, strain hxt1, active compounds read low
[31] = S. cerevisiae deletion strains, locus YHR129C, strain ARP1, active compounds read low
[32] = S. cerevisiae deletion strains, locus YHR200W, strain rpn10, active compounds read low
[33] = S. cerevisiae deletion strains, locus YIL066C, strain RNR3, active compounds read low
[34] = S. cerevisiae deletion strains, locus YIL073C, strain SPO22, active compounds read low
[35] = S. cerevisiae deletion strains, locus YIL125W, strain kgd1, active compounds read low
[36] = S. cerevisiae deletion strains, locus YIR030C, strain dcg1, active compounds read low
[37] = S. cerevisiae deletion strains, locus YJL095W, strain BCK1, active compounds read low
[38] = S. cerevisiae deletion strains, locus YJL134W, strain LCB3, active compounds read low
[39] = S. cerevisiae deletion strains, locus YJL168C, strain set2, active compounds read low
[40] = S. cerevisiae deletion strains, locus YJL187C, strain SWE1 (second series), active compounds read low
[41] = S. cerevisiae deletion strains, locus YJR043C, strain POL32, active compounds read low
[42] = S. cerevisiae deletion strains, locus YJR075W, strain HOC1, active compounds read low
[43] = S. cerevisiae deletion strains, locus YKL009W, strain mrt4, active compounds read low
[44] = S. cerevisiae deletion strains, locus YKL068W, active compounds read low
[45] = S. cerevisiae deletion strains, locus YKL085W, strain MDH1 (second series), active compounds read low
[46] = S. cerevisiae deletion strains, locus YKL085W, strain MDH1, active compounds read low
[47] = S. cerevisiae deletion strains, locus YKL190W, strain CNB1, active compounds read low
[48] = S. cerevisiae deletion strains, locus YKR001C, strain vps1, active compounds read low
[49] = S. cerevisiae deletion strains, locus YLR039C, strain RIC1, active compounds read low
[50] = S. cerevisiae deletion strains, locus YLR058C, strain SHM2, active compounds read low
[51] = S. cerevisiae deletion strains, locus YLR102C, strain apc9, active compounds read low
[52] = S. cerevisiae deletion strains, locus YLR262C, strain YPT6, active compounds read low
[53] = S. cerevisiae deletion strains, locus YLR268W, strain sec22, active compounds read low
[54] = S. cerevisiae deletion strains, locus YLR330W, strain CHS5, active compounds read low
[55] = S. cerevisiae deletion strains, locus YLR342W, strain FKS1 (second series), active compounds read low
[56] = S. cerevisiae deletion strains, locus YLR371W, strain rom2, active compounds read low
[57] = S. cerevisiae deletion strains, locus YLR418C, strain cdc73, active compounds read low
[58] = S. cerevisiae deletion strains, locus YML016C, strain PPZ1, active compounds read low
[59] = S. cerevisiae deletion strains, locus YML032C, strain rad52, active compounds read low
[60] = S. cerevisiae deletion strains, locus YML124C, strain tub3, active compounds read low
[61] = S. cerevisiae deletion strains, locus YMR078C, strain ctf18, active compounds read low
[62] = S. cerevisiae deletion strains, locus YMR223W, strain ubp8, active compounds read low
[63] = S. cerevisiae deletion strains, locus YMR263W, strain SAP30, active compounds read low
[64] = S. cerevisiae deletion strains, locus YMR307W, strain GAS1, active compounds read low
[65] = S. cerevisiae deletion strains, locus YNL067W, strain RPL9B, active compounds read low
[66] = S. cerevisiae deletion strains, locus YNL128W, strain TEP1, active compounds read low
[67] = S. cerevisiae deletion strains, locus YNL153C, strain GIM3, active compounds read low
[68] = S. cerevisiae deletion strains, locus YNL233W, strain BNI4, active compounds read low
[69] = S. cerevisiae deletion strains, locus YNL250W, strain rad50, active compounds read low
[70] = S. cerevisiae deletion strains, locus YNL271C, strain bni1, active compounds read low
[71] = S. cerevisiae deletion strains, locus YNL298W, strain CLA4, active compounds read low
[72] = S. cerevisiae deletion strains, locus YNL307C, strain MCK1, active compounds read low
[73] = S. cerevisiae deletion strains, locus YNL322C, strain KRE1, active compounds read low
[74] = S. cerevisiae deletion strains, locus YNR052C, strain pop2, active compounds read low
[75] = S. cerevisiae deletion strains, locus YOL006C, strain TOP1, active compounds read low
[76] = S. cerevisiae deletion strains, locus YOL012C, strain htz1
[77] = S. cerevisiae deletion strains, locus YOL147C, strain pex11, active compounds read low
[78] = S. cerevisiae deletion strains, locus YOR061W, strain CKA2, active compounds read low
[79] = S. cerevisiae deletion strains, locus YOR069W, strain VPS5, active compounds read low
[80] = S. cerevisiae deletion strains, locus YOR136W, strain idh2, active compounds read low
[81] = S. cerevisiae deletion strains, locus YOR144C, strain elg1, active compounds read low
[82] = S. cerevisiae deletion strains, locus YOR184W, strain ser1, active compounds read low
[83] = S. cerevisiae deletion strains, locus YOR316C, strain cot1, active compounds read low
[84] = S. cerevisiae deletion strains, locus YPL055C, strain LGE1, active compounds read low
[85] = S. cerevisiae deletion strains, locus YPL241C, strain CIN2, active compounds read low
[86] = S. cerevisiae deletion strains, locus YPR119W, strain clb2, active compounds read low
[87] = S. cerevisiae deletion strains, locus YPR141C, strain kar3, active compounds read low
[88] = S. cerevisiae deletion strains, locus YPR163C, strain tif3, active compounds read low
[89] = S. cerevisiae deletion strains, locus YPR167C, strain met16, active compounds read low
[90] = S. cerevisiae deletion strains, strain wtn01, active compounds read low
[91] = S. cerevisiae strains, strain wild type, active compounds read low

Measured: normalized growth

C=C1C(C)C2C(Cc3ccccc3)NC(=O)C23OC(=O)/C=C/C(=O)CCCC(C)C/C=C/C3C1O (configuration not stated)
active: [15] 0.908 | [26] 0.609 | [28] 0.652 | [52] 0.597 | [64] 0.586 | [71] 0.896 | [72] 0.841 | [88] 0.884
inactive: [1] 0.981 | [2] 0.956 | [3] 1.01 | [4] 1.01 | [5] 0.952 | [6] 0.987 | [7] 1.01 | [8] 0.984 | [9] 1.02 | [10] 0.994 | [11] 1 | [12] 0.985 | [13] 0.912 | [14] 0.958 | [16] 0.998 | [17] 1.01 | [18] 1.01 | [19] 0.995 | [20] 0.974 | [21] 0.99 | [22] 0.998 | [23] 0.973 | [24] 0.864 | [25] 0.99 | [27] 0.966 | [29] 1.01 | [30] 1 | [31] 0.972 | [32] 1.01 | [33] 0.988 | [34] 0.815 | [35] 0.99 | [36] 1.01 | [37] 1.01 | [38] 1 | [39] 1.01 | [40] 1.01 | [41] 0.975 | [42] 1.03 | [43] 1.02 | [44] 0.993 | [45] 0.977 | [46] 0.977 | [47] 1 | [48] 0.935 | [49] 0.893 | [50] 1.01 | [51] 1.01 | [53] 1.03 | [54] 0.988 | [55] 0.805 | [56] 1.02 | [57] 0.94 | [58] 1 | [59] 1.01 | [60] 1.01 | [61] 1.01 | [62] 0.986 | [63] 1 | [65] 0.975 | [66] 0.973 | [67] 0.989 | [68] 1.02 | [69] 1.01 | [70] 0.96 | [73] 1.01 | [74] 1.01 | [75] 0.79 | [76] 0.448 | [77] 1 | [78] 0.996 | [79] 1 | [80] 0.991 | [81] 1 | [82] 0.992 | [83] 1.01 | [84] 0.97 | [85] 1 | [86] 1 | [87] 1.01 | [89] 1.01 | [90] 0.983 | [91] 0.966

C=C1C(C)C2C(Cc3ccccc3)NC(=O)C23OC(=O)/C=C/C(O)CCCC(C)C/C=C/C3C1O (configuration not stated)
inactive: [1] 1.01 | [2] 1.01 | [3] 1 | [4] 0.997 | [5] 1.02 | [6] 1.04 | [7] 1.01 | [8] 1.01 | [9] 1 | [10] 1 | [11] 0.995 | [12] 1.01 | [13] 0.998 | [14] 1 | [15] 1 | [16] 0.996 | [17] 1 | [18] 0.997 | [19] 0.993 | [20] 1.01 | [21] 1 | [22] 0.988 | [23] 0.997 | [24] 1.02 | [25] 0.999 | [26] 1.03 | [27] 1 | [28] 1 | [29] 0.987 | [30] 1.01 | [31] 0.998 | [32] 1 | [33] 1.02 | [34] 1.06 | [35] 0.984 | [36] 0.998 | [37] 1 | [38] 1 | [39] 0.998 | [40] 1.01 | [41] 1.01 | [42] 0.996 | [43] 1.01 | [44] 1 | [45] 0.999 | [46] 0.999 | [47] 1.01 | [48] 0.994 | [49] 1.01 | [50] 1 | [51] 1.01 | [52] 1.02 | [53] 1 | [54] 1.01 | [55] 1.02 | [56] 1.01 | [57] 0.995 | [58] 1 | [59] 1 | [60] 0.997 | [61] 0.992 | [62] 1 | [63] 1.01 | [64] 1.02 | [65] 1.01 | [66] 1.01 | [67] 1.02 | [68] 0.994 | [69] 1 | [70] 0.998 | [71] 0.995 | [72] 1.01 | [73] 1.01 | [74] 1.01 | [75] 1.03 | [76] 0.948 | [77] 0.997 | [78] 1 | [79] 1 | [80] 0.999 | [81] 1 | [82] 1.03 | [83] 1 | [84] 1.03 | [85] 1.01 | [86] 0.999 | [87] 1 | [88] 1 | [89] 0.999 | [90] 0.995 | [91] 1.01
